RGS4-Gao reg – human RGS4-Galphao interaction regulation. Multiplexed bead flow cytometry, RGS4-Galphao binding; actives lie on both sides. binding response (% of control), % at 10 µM. AID 1415. 220,000 tested, 0.33% active. P09471; in the data active = binding response below about 49% or above about 150%; inactive = in between;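 note: fluorescent Galphao activated with aluminum fluoride binding bead-coupled RGS4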
Target sequence (P09471 whole entry, looked up): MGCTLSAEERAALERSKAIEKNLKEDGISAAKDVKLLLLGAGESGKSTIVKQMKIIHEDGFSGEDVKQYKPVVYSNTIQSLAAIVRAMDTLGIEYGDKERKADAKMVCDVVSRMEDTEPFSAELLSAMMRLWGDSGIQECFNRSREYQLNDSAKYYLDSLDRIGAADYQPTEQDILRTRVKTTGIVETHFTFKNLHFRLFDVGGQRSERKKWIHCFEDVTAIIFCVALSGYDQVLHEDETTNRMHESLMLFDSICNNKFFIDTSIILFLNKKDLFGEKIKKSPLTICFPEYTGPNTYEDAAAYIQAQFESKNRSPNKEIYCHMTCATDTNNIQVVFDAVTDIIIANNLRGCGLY
RGS8-Gao – modulates binding of RGS8 to human Galphao; P09471; multiplexed bead flow cytometry; actives lie on both sides; response (percent of control binding), % at 10 µM; 220,000 tested, 0.34% active; in the data active = response below about 60% or above about 140%; inactive = in between;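 note: Galphao activated as the GDP aluminium fluoride complex binding bead-coupled RGS8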
Avidin bead fluor – avidin bead compound fluorescence profile; 220,000 tested, 0.38% active; fluorescence (KMESF) at 10 µM; Avidin beads, compound fluorescence 488/530 nm, flow cytometry; active compounds read high; in the data active = fluorescence above about 47
GSH bead fluor – compound fluoresces at 488/530 nm on GSH beads. AID 1776. fluorescence (KMESF) at 10 µM. 190,000 tested, 0.25% active. GSH beads flow cytometry, compound fluorescence 488/530 nm; active compounds read high; in the data active = fluorescence above about 89;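 note: glutathione beads carrying GST-tagged Bcl family fusion proteins plus one bare bead set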
RGS16-Gao – regulators of human RGS16-Galphao interaction. O15492+P09471. bead-based flow cytometry RGS16-Galphao binding, fluorescence; actives lie on both sides. binding response (% of control), % at 10 µM. 220,000 tested, 0.38% active. AID 1441;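 note: Galphao activated by GDP with aluminum fluoride before binding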
RGS7-Gao reg – modulates binding of RGS7 to human Galphao | P09471 | Multiplexed bead flow cytometry; actives lie on both sides | binding response (% of control), % at 10 µM | 220,000 tested, 0.35% active; in the data active = binding response below about 49% or above about 150%; inconclusive = no clear call, values can overlap the other calls; inactive = in between;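 note: fluorescent Galphao held in activated GDP-AlF4 state binding bead-coupled RGS7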
RGS-Gao – RGS4-Galphao interaction regulator (human); AID 1504; 1,600 tested, 99% active; shares compounds with RGS16-Gao; RGS4–Galpha-o binding response, % at 10 µM; multiplexed bead flow cytometry, RGS–Galpha-o binding;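 note: fluorescently labeled Galpha-o bound to GDP with aluminium fluoride binding biotinylated RGS beads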
Avidin counter – biotin-avidin bead binding disruption counter-screen | shares compounds with RGS16-Gao | streptavidin beads, fluorescein-biotin binding, flow cytometry | inhibition, % at 10 µM | 1,700 tested, under 10 active | AID 1783;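 active = inhibition above 50%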;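 note: median green fluorescence of gated singlet beads compared with DMSO control wells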
RGS8-Gao confirm – confirmation of regulators of human RGS8-Galphao interaction | shares compounds with RGS16-Gao | bead-based flow cytometry RGS8-Galphao binding, fluorescence; actives lie on both sides | binding response (% of control), % at 10 µM | 1,700 tested, 3% active | AID 1836; in the data active = binding response below about 72% or above about 130%; inactive = in between;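 note: Galphao activated as GDP AlF4 complex before binding bead RGS8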
RGS7-Gao single – RGS7-Galphao interaction regulation, single point confirmation; shares compounds with RGS16-Gao; bead-based flow cytometry RGS7-Galphao binding; actives lie on both sides; response (percent of control binding), % at 10 µM; 1,700 tested, 7.8% active; AID 1837; in the data active = response below about 75% or above about 130%; inactive = in between;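 note: fluorescent Galphao activated with GDP and aluminum fluoride binding bead-coupled RGS7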
RGS16-Gao single – RGS16-Galphao interaction regulation, single point confirmation. shares compounds with RGS16-Gao. bead-based flow cytometry, RGS16-Galphao binding; actives lie on both sides. response (% of control binding), % at 10 µM. 1,700 tested, 4% active. AID 1838; in the data active = response below about 74% or above about 130%; inactive = in between;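 note: Galphao activated as the GDP aluminium fluoride complex binding bead-coupled RGS16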
RGS4-Gao confirm – confirmation of regulators of human RGS4-Galphao interaction; shares compounds with RGS16-Gao; RGS4-Galphao binding, multiplexed bead flow cytometry; actives lie on both sides; binding response (% of control), % at 10 µM; 1,700 tested, 4% active; AID 1840; in the data active = binding response below about 74% or above about 130%; inactive = in between
RGS19-Gao conf – RGS19-Galphao interaction regulation, single point confirmation; shares compounds with RGS16-Gao; bead-based flow cytometry RGS19-Galphao binding; actives lie on both sides; response (percent of control binding), % at 10 µM; 1,700 tested, 5% active; AID 1841; in the data active = response below about 50% or above about 160%; inactive = in between
Target sequence (P09471 whole entry, looked up): as above
Target sequence (P49795 whole entry, looked up): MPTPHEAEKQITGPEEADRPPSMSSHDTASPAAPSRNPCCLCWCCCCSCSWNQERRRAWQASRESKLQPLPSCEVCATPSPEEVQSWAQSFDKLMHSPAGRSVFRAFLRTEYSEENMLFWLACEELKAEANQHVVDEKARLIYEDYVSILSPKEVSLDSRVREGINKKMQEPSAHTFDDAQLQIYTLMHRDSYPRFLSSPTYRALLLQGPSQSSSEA
A number is an active result; 0 = inactive; ? = inconclusive; - = not tested or not shown; + = active, no number; [ ] = dose if it differs, or a comment. A selection: hits, their analogues and other compounds. The true share with any hit is near 1.2%. Unless noted, the rule behind the calls is not given here.

SMILES	RGS4-Gao reg	RGS8-Gao	Avidin bead fluor	GSH bead fluor	RGS16-Gao	RGS7-Gao reg	RGS-Gao	Avidin counter	RGS8-Gao confirm	RGS7-Gao single	RGS16-Gao single	RGS4-Gao confirm	RGS19-Gao conf
COc1ccccc1NC(=O)CN1CCN(CC(=O)Nc2ccc(Cl)c(C(F)(F)F)c2)CC1	0	0	0	0	0	0	-	-	-	-	-	-	-
O=C(Nc1nc2ccccc2s1)C1CCN(S(=O)(=O)c2cc([N+](=O)[O-])ccc2Cl)CC1	0	0	0	-	0	?	-	-	-	-	-	-	-
Cc1cc(Nc2ccccc2C(=O)O)n(-c2ccc([N+](=O)[O-])cc2)n1	0	0	0	-	0	?	-	-	-	-	-	-	-
Cc1ccc(-n2c(SCC(=O)Nc3nccs3)nc3c(c2=O)SCC3)cc1	0	0	0	0	0	0	-	-	-	-	-	-	-
CCOCC(=O)Nc1c(C)n(C)n(-c2ccccc2)c1=O	0	0	0	0	0	0	-	-	-	-	-	-	-
CCc1c(C(=O)NNC(=S)NC2CCCCC2)csc1C	0	0	0	0	0	?	-	-	-	-	-	-	-
CNC(=S)c1cc(C(C)(C)C)c(O)c(C(C)(C)C)c1	0	0	0	-	0	?	-	-	-	-	-	-	-
COCCCNC(=O)c1ccc(N2CCOCC2)c(NS(=O)(=O)c2ccc(OC)cc2)c1	-	-	-	0	-	-	-	0	0	0	0	0	0
CC(C)COc1ccc2[nH]c3c(c2c1)CCCC3=O	0	0	0	0	336.0[activator]	0	117.9	0	0	0	0	0	0
O=C1CC(C(=O)O)S/C(=N\N=C\c2ccc(Br)cc2)N1 (stereo not drawn)	0	0	0	-	0	?	-	-	-	-	-	-	-
COc1ccc(C(CC(=O)Nc2ccccc2OC)n2cccc2)cc1 (stereo not drawn)	0	0	0	0	15.3	0	92.6	0	0	0	0	0	0
OCCC1CN(Cc2cccc3nccnc23)CCN1Cc1ccc(F)cc1 (stereo not drawn)	0	0	0	-	0	?	-	-	-	-	-	-	-
O=C(CSc1nnc2scc(-c3ccccc3)n12)Nc1nsc(-c2ccccc2)n1	0	0	0	0	0	0	-	-	-	-	-	-	-
Cc1cccc(Nc2nc(-c3c(C)nc4ccccn34)cs2)c1	0	0	0	0	0	0	-	-	-	-	-	-	-
COc1ccc(-c2cc(C(F)(F)F)c(C#N)c(SCC(=O)Nc3ccccc3C#N)n2)cc1	256.5[activator]	0	49	0	0	152.6[activator]	-	0	0	0	0	0	0
Cc1nc(Sc2ccc(Br)cc2)c(C#N)c(C)c1[N+](=O)[O-]	0	0	0	-	0	?	-	-	-	-	-	-	-
O=C(Nc1ccc(Cl)c(Cl)c1)Nc1ccccc1O	13.2	38.7	0	-	16.5	?	-	0	0	70.3	0	0	0
Cc1ccc(C)c(S(=O)(=O)Nc2ccccc2C(=O)Nc2cc(C)on2)c1	0	0	0	0	0	0	-	-	-	-	-	-	-
COc1cccc(NC(=O)CSc2ncnc3c2cnn3Cc2ccccc2)c1	0	0	0	0	0	0	-	-	-	-	-	-	-
N#CCC(=O)NNc1c([N+](=O)[O-])cc(C(F)(F)F)cc1[N+](=O)[O-]	0	0	0	-	0	?	-	-	-	-	-	-	-
Cc1[nH]n(-c2ccccc2)c(=S)c1C=NCCCN=Cc1c(C)[nH]n(-c2ccccc2)c1=S	0	52	0	0	-0.3	0	92	0	0	0	74	0	47
O=C(COc1ccc2ccccc2c1)NCCc1ccc2c(c1)OCCO2	31	106[activator]	0	0	113[activator]	0	-	0	0	0	0	0	0
CCN(C(=O)CSc1cc(C)c2ccccc2n1)C1CCS(=O)(=O)C1 (stereo not drawn)	13.9	13.0	0	0	8.0	12.4	-	0	0	0	0	0	0
CCCn1c(N)c(C(=O)CSc2nc3ccccc3c(=O)n2Cc2ccccc2)c(=O)[nH]c1=O	226.7[activator]	0	64	0	0	157.6[activator]	-	0	0	65.2	0	0	48.2
CCN(CC)S(=O)(=O)c1cccc(-c2nnc(SCCOc3ccccc3C)o2)c1	177.4[activator]	-	-	0	210.7[activator]	152.5[activator]	-	0	0	0	0	0	0
SMILES	RGS4-Gao reg	RGS8-Gao	Avidin bead fluor	GSH bead fluor	RGS16-Gao	RGS7-Gao reg	RGS-Gao	Avidin counter	RGS8-Gao confirm	RGS7-Gao single	RGS16-Gao single	RGS4-Gao confirm	RGS19-Gao conf
O=C(CSc1nnc2n1CCCN2)c1ccc(Cl)cc1	+[activator]	-19.4	0	0	0	-277.9	-	0	0	0	0	0	0
Cc1cc(N2CCCC2)nc2ccc(NC(=S)NCCCN3CCC(C)CC3)cc12	0	0	0	0	0	0	-	-	-	-	-	-	-
Cc1ccccc1-n1c(SCC(=O)c2c(N)n(C)c(=O)n(C)c2=O)nc2sc3c(c2c1=O)CCCC3	0	0	0	0	22	0	88	0	0	0	0	0	0
COc1ccc(NC(=O)/C(C#N)=C\c2ccc(N3CCOCC3)o2)cc1	0	0	0	0	0	0	-	-	-	-	-	-	-
O=C1CCCC2=C1C(c1ccccc1O)C1=C(CCCC1=O)O2	0	141.4[activator]	0	0	0	0	113.4	0	0	0	0	0	0
CC(C)c1ccccc1NC(=S)N(C)C	-47.1	10.2	0	-	-25.4	?	-	0	0	0	0	0	0
COc1ccc(CCNC(=O)/C=C/c2ccc(C)cc2)cc1OC	0	0	0	0	0	0	-	-	-	-	-	-	-
O=[N+]([O-])c1ccc(COc2ccccc2/C=N/O)cc1	0	0	0	0	22.5	0	89.2	0	0	0	0	0	0
CCC(=O)NC(c1ccc(C)cc1)c1cc([N+](=O)[O-])c2cccnc2c1O (stereo not drawn)	0	58	0	0	0	0	68	0	0	0	0	0	42
CCN(CCCNC(=O)CN(C)S(=O)(=O)c1cccc2nsnc12)c1cccc(C)c1	-	-	-	0	-	-	-	0	0	0	0	0	0
COc1cc(C)ccc1OCCOCCOc1ccccc1[N+](=O)[O-]	0	0	0	0	0	0	-	-	-	-	-	-	-
CCOC(=O)N1CCC(NC(=O)c2cccnc2SC)CC1	-	-	-	0	-	-	-	0	0	0	0	0	0
Cc1ccc(S(=O)(=O)N2CCN(C(C)CC(=O)O)CC2)cc1 (stereo not drawn)	0	0	0	0	0	?	-	-	-	-	-	-	-
c1ccc(Nc2ncnc3[nH]ncc23)cc1	0	0	0	-	0	?	-	-	-	-	-	-	-
O=C(OCC(=O)N1CCc2ccccc21)c1ccccn1	0	0	0	0	0	0	-	-	-	-	-	-	-

Screening data deposited in PubChem by NMMLSC.
